Test results: PubChem BioAssay (NCI)
Compounds without any hit were thinned out: in the full panel of roughly 79,000, 15% have a hit. A number with no mark means an inactive call. Active and inactive are the calls of the source. Rule as the data show it: active = growth inhibition above about 70%; inactive = the rest.

Experiment: NCI Yeast Anticancer Drug Screen. Data for the rad52 strain (AID 147);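 also: 0% = growth of vehicle-treated control cultures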
Conditions: S. cerevisiae rad52 mutant growth inhibition; at 100.0 µM; active compounds read high
In short: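 Read-out: growth inhibition versus vehicle-treated controls. Cells were a DNA repair-deficient yeast strain treated with compounds.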

Compound | growth inhibition
O=C1/C(=C/c2ccccc2)CCCC1CN1CCCCC1 (stereo not drawn) | 78% (active)
C#CCN(Cc1ccc2nc(N)[nH]c(=O)c2c1)c1ccc(C(=O)NC(CCC(=O)O)C(=O)O)cc1 (stereo not drawn) | 88% (active)
CCOC1(c2cccc([N+](=O)[O-])c2)c2ccccc2Oc2ccccc21 | 19%
O=C(O)CNC(=S)Nc1ccccc1 | 85% (active)
N/C(=N/N=C/c1cc(Br)cc(Br)c1O)NO | 97% (active)
C[Si](C)(C)/C=C/CCNC(C#N)c1ccccc1 (stereo not drawn) | 93% (active)
CCCCCCCCCCCCCCCCOP(=O)(O)OCC(N)C(=O)O (stereo not drawn) | 98% (active)
CC1=C(C(=O)NCc2ccccc2)C(c2ccccc2)C(C(=O)NCc2ccccc2)=C(C)N1 | 85% (active)
O=[N+]([O-])c1cc(S(=O)(=O)Nc2ccccc2)ccc1Nc1ccccc1 | 76% (active)
COc1cc2ccnc(-c3c4ccccc4c(N)c4c(OC)c(OC)ccc34)c2cc1OC | 93% (active)
CCOC(=O)C(Br)C(Br)c1ccccc1Cl (stereo not drawn) | 99% (active)
CCOC(=O)C1=C(C)NC(C)=C(C(=O)OCCNC(=O)c2ccc(N=[N+]=[N-])cc2)C1c1ccccc1C(F)(F)F (stereo not drawn) | 39%
Cc1cc(C)c(NC(=S)NC(=O)c2ccccc2)cc1C | -44%
CNCCCNc1c2ccccc2nc2cccc([N+](=O)[O-])c12 | 96% (active)
COc1c(O)c(C=O)c(Br)c(C=O)c1O | 91% (active)
Cc1c(C)c(C)c(CSC(=N)N)c(C)c1C | 98% (active)
O=C(CSC(=S)N1CCCCC1)Nc1nc2c(s1)CCCC2 | 79% (active)
CNC(=O)OCc1c(COC(=O)NC)c(-c2ccc(Cl)cc2)n2c1CCC2 | 69%
CC(=O)OC1CC2C(C)(C)C(=O)C=C[C@]2(C)C2CCC3(C)C(=CCC3[C@H](CO)C[C@H](O)C(=O)C(C)(C)O)[C@]12C (stereo partly drawn) | 81% (active)
CCCCCCOC(=O)NCCOC(=O)Nc1ccccc1 | 6%

Compound | growth inhibition
C[C](C)(C)[Ge]([O][Ge]([c]1ccccc1)[c]1ccccc1)([O][Ge]([c]1ccccc1)[c]1ccccc1)[C](C)(C)C | 78% (active)
CCc1c(Cl)c(C)cc(O)c1Cl | 96% (active)
Cc1nc(Nc2ccccc2[N+](=O)[O-])sc1C(=O)CC(=O)C(=O)Nc1c(C(C)C)cccc1C(C)C | 1%
O=[N+]([O-])c1cccc2nc3ccccc3c(NCCCn3ccnc3[N+](=O)[O-])c12 | 97% (active)
CCCCCCC(O)CNCc1ccnc2ccc(OC)cc12 (stereo not drawn) | 52%
Cc1c2cccc(Sc3ccccc3)c2c2c3c(cccc13)[S+](c1ccccc1)C2 (stereo not drawn) | 88% (active)
C=C1CCC(O)C/C1=C/C=C1\CCCC2(C)C1CCC2C(C)CCCC(C)C (stereo not drawn) | 49%
NC1=NNC2(C(N)=N1)c1ccccc1-c1ccccc12 | 96% (active)
COc1cc2cc3c4cc(OC)c(OC)cc4cc[n+]3c(C)c2cc1OC | -13%
COC(=O)NC1C(C)OC(OC2C/C=C(/C)C3C=CC4C(OC5CC(OC6CC(O)C(OC7CC(O)C(OC)C(C)O7)C(C)O6)C(O)C(C)O5)C(C)CC(C)C4C3(C)/C(O)=C3\C(=O)OC4(CC(C)C(CO)=CC4/C=C\2C)C3=O)CC1(C)[N+](=O)[O-] (stereo not drawn) | 21%
O=C1CSC(c2cccc(Cl)c2)N1c1ccc(-c2ccc(-n3c(-c4ccccc4)nc4ccccc4c3=O)cc2)cc1 (stereo not drawn) | 18%
CCOC(=O)C(C(=O)OCC)=P(c1ccccc1)(c1ccccc1)c1ccccc1 | 95% (active)
COc1ccc(N=CN(C)C)c(C)c1 | 94% (active)
Cc1cc(S(=O)(=O)Nc2nnc3cnc4ccccc4n23)c(S)cc1Cl | 43%
O=C(Oc1ccc2c(c1)CN(Cc1ccccc1)CO2)c1ccccc1 | 38%
CN(C)[C@@H]1C(=O)C(C(N)=O)=C(O)[C@@]2(O)C(=O)C3=C(O)c4c(O)cccc4C[C@H]3C[C@@H]12 | 98% (active)
O=[N+]([O-])c1ccc2c(c1)/C(=N/N=C1c3ccccc3Cc3ccccc31)c1cc([N+](=O)[O-])cc([N+](=O)[O-])c1-2 | 96% (active)
Cc1nc2c(Br)cc(Br)cc2c(=O)n1-c1ccccc1NC1OCC(O)C(O)C1O (stereo not drawn) | 97% (active)
Cc1cc(N(CCOS(C)(=O)=O)CCOS(C)(=O)=O)ccc1C=Nc1ccc(-c2nc(Cc3ccccc3)sc2C)cc1 | 96% (active)

Experiment: NCI Yeast Anticancer Drug Screen. Data for the wt1 strain (AID 149);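 also: 0% = growth of vehicle-treated wt1 cultures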
Conditions: S. cerevisiae wt1 strain (SPY 50644) growth inhibition; at 1.2 µM; active compounds read high
In short: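 Growth inhibition read against vehicle controls after compound exposure of the wt1 yeast strain.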

Compound | growth inhibition [%]
O=C1/C(=C/c2ccccc2)CCCC1CN1CCCCC1 (stereo not drawn) | 10
C#CCN(Cc1ccc2nc(N)[nH]c(=O)c2c1)c1ccc(C(=O)NC(CCC(=O)O)C(=O)O)cc1 (stereo not drawn) | 2
CCOC1(c2cccc([N+](=O)[O-])c2)c2ccccc2Oc2ccccc21 | 2
O=C(O)CNC(=S)Nc1ccccc1 | -52
N/C(=N/N=C/c1cc(Br)cc(Br)c1O)NO | -94
C[Si](C)(C)/C=C/CCNC(C#N)c1ccccc1 (stereo not drawn) | 3
CCCCCCCCCCCCCCCCOP(=O)(O)OCC(N)C(=O)O (stereo not drawn) | -19
CC1=C(C(=O)NCc2ccccc2)C(c2ccccc2)C(C(=O)NCc2ccccc2)=C(C)N1 | 0
O=[N+]([O-])c1cc(S(=O)(=O)Nc2ccccc2)ccc1Nc1ccccc1 | -16
COc1cc2ccnc(-c3c4ccccc4c(N)c4c(OC)c(OC)ccc34)c2cc1OC | -4
CCOC(=O)C(Br)C(Br)c1ccccc1Cl (stereo not drawn) | -4
CCOC(=O)C1=C(C)NC(C)=C(C(=O)OCCNC(=O)c2ccc(N=[N+]=[N-])cc2)C1c1ccccc1C(F)(F)F (stereo not drawn) | 1
Cc1cc(C)c(NC(=S)NC(=O)c2ccccc2)cc1C | -46
CNCCCNc1c2ccccc2nc2cccc([N+](=O)[O-])c12 | 2
COc1c(O)c(C=O)c(Br)c(C=O)c1O | 0
Cc1c(C)c(C)c(CSC(=N)N)c(C)c1C | -29
O=C(CSC(=S)N1CCCCC1)Nc1nc2c(s1)CCCC2 | -9
CNC(=O)OCc1c(COC(=O)NC)c(-c2ccc(Cl)cc2)n2c1CCC2 | -37
CC(=O)OC1CC2C(C)(C)C(=O)C=C[C@]2(C)C2CCC3(C)C(=CCC3[C@H](CO)C[C@H](O)C(=O)C(C)(C)O)[C@]12C (stereo partly drawn) | -26
CCCCCCOC(=O)NCCOC(=O)Nc1ccccc1 | 1

Compound | growth inhibition [%]
C[C](C)(C)[Ge]([O][Ge]([c]1ccccc1)[c]1ccccc1)([O][Ge]([c]1ccccc1)[c]1ccccc1)[C](C)(C)C | -3
CCc1c(Cl)c(C)cc(O)c1Cl | -31
Cc1nc(Nc2ccccc2[N+](=O)[O-])sc1C(=O)CC(=O)C(=O)Nc1c(C(C)C)cccc1C(C)C | 2
O=[N+]([O-])c1cccc2nc3ccccc3c(NCCCn3ccnc3[N+](=O)[O-])c12 | -6
CCCCCCC(O)CNCc1ccnc2ccc(OC)cc12 (stereo not drawn) | 2
Cc1c2cccc(Sc3ccccc3)c2c2c3c(cccc13)[S+](c1ccccc1)C2 (stereo not drawn) | 8
C=C1CCC(O)C/C1=C/C=C1\CCCC2(C)C1CCC2C(C)CCCC(C)C (stereo not drawn) | -26
NC1=NNC2(C(N)=N1)c1ccccc1-c1ccccc12 | 4
COc1cc2cc3c4cc(OC)c(OC)cc4cc[n+]3c(C)c2cc1OC | -33
COC(=O)NC1C(C)OC(OC2C/C=C(/C)C3C=CC4C(OC5CC(OC6CC(O)C(OC7CC(O)C(OC)C(C)O7)C(C)O6)C(O)C(C)O5)C(C)CC(C)C4C3(C)/C(O)=C3\C(=O)OC4(CC(C)C(CO)=CC4/C=C\2C)C3=O)CC1(C)[N+](=O)[O-] (stereo not drawn) | 10
O=C1CSC(c2cccc(Cl)c2)N1c1ccc(-c2ccc(-n3c(-c4ccccc4)nc4ccccc4c3=O)cc2)cc1 (stereo not drawn) | 1
CCOC(=O)C(C(=O)OCC)=P(c1ccccc1)(c1ccccc1)c1ccccc1 | 0
COc1ccc(N=CN(C)C)c(C)c1 | -29
Cc1cc(S(=O)(=O)Nc2nnc3cnc4ccccc4n23)c(S)cc1Cl | -1
O=C(Oc1ccc2c(c1)CN(Cc1ccccc1)CO2)c1ccccc1 | 2
CN(C)[C@@H]1C(=O)C(C(N)=O)=C(O)[C@@]2(O)C(=O)C3=C(O)c4c(O)cccc4C[C@H]3C[C@@H]12 | -1
O=[N+]([O-])c1ccc2c(c1)/C(=N/N=C1c3ccccc3Cc3ccccc31)c1cc([N+](=O)[O-])cc([N+](=O)[O-])c1-2 | -19
Cc1nc2c(Br)cc(Br)cc2c(=O)n1-c1ccccc1NC1OCC(O)C(O)C1O (stereo not drawn) | -50
Cc1cc(N(CCOS(C)(=O)=O)CCOS(C)(=O)=O)ccc1C=Nc1ccc(-c2nc(Cc3ccccc3)sc2C)cc1 | -29
